FBW7 act: human FBW7 E3 ligase activation, primary screen; Q969H0; AlphaScreen FBW7–phospho-cyclin E peptide binding, activator screen; normalized activity (activation), % at 26.1 µM; 650,000 compounds, 0.13% hits; in the data active = normalized activity above about 1.9%;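 also: purified mutant Fbw7 with reduced substrate affinity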
Target sequence (Q969H0 whole entry, looked up): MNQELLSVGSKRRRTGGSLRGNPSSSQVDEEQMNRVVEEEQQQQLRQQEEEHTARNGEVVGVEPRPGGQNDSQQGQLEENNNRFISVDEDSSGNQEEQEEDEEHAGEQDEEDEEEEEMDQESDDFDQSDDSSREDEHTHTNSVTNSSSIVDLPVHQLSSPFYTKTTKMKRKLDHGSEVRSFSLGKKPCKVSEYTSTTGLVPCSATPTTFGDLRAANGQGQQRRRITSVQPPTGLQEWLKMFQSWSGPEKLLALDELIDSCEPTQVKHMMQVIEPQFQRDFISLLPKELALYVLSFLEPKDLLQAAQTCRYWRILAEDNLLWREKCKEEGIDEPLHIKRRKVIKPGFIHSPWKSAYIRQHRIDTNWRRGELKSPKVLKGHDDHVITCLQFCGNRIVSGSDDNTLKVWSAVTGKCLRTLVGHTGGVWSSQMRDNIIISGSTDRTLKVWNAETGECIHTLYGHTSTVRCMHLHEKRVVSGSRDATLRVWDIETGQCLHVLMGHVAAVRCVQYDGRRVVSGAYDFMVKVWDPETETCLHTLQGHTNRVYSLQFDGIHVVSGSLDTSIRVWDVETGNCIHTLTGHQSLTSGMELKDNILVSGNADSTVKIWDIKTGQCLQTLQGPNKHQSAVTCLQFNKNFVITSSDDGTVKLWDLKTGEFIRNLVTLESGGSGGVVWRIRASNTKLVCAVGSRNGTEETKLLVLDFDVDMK
TEAD-YAP block: TEAD-YAP interaction inhibition | HEK-TIYL cells, TEAD-Gal4/YAP UAS-luciferase luminescence | inhibition, % at 9.12 µM | 640,000 compounds, 1.4% hits; in the data active = inhibition above about 32%;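 also: 0% = median of test compound wells and 100% = reference inhibitor wells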
MITF primary: blocks human microphthalmia-associated transcription factor; AlphaScreen MITF homodimerization, bead proximity signal; AID 1259374; O75030; inhibition, % at 2.6 µM; 650,000 compounds, 0.91% hits; in the data active = inhibition above about 50%;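 also: 0% = vehicle wells with protein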
GPR151 activ: human GPR151 activation | Q8TDV0 | PathHunter beta-arrestin GPR151 cells, luminescence | activation, % at 11.2 µM | 650,000 compounds, 1% hits | AID 1508602; in the data active = activation above about 4.9%;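 also: 0% = median of compound wells and 100% = cells with positive control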
* hit, by the source's call; ! = not confirmed by another sample. Most compounds without a hit are left out; they make up all but 3.5% or so of the library.

`O=C(Nc1ccc(O)cc1)c1cc2ccccn2n1` gave FBW7 act 0.3, TEAD-YAP block 55.8*, MITF primary 6.4 and GPR151 activ -2.9.
Screening C=CCNC(=O)CCc1nc(-c2ccc(C(C)(C)C)cc2)no1 returned FBW7 act -0.1, TEAD-YAP block 34.8*, MITF primary 4.9 and GPR151 activ -0.7.
Screening O=C(COc1ccccc1)N1c2ccccc2Sc2ccccc21 returned FBW7 act 0.1, TEAD-YAP block 61.7*, MITF primary -7.9 and GPR151 activ 0.1.
O=C1NC(=S)N/C1=C/c1ccc(-c2cccc(Cl)c2)o1 was read as FBW7 act 0.1, TEAD-YAP block -34.8, MITF primary 0.1 and GPR151 activ -0.8.
Screening Cc1ccc(CN=C(N)Nc2nc(C)cc(C)n2)cc1 returned FBW7 act -0.2, TEAD-YAP block 54.0*, MITF primary -0.2 and GPR151 activ 1.6.
Screening Oc1ccc(C2=Nn3c(nnc3-c3ccccc3Br)SC2)cc1O returned FBW7 act 0.1, TEAD-YAP block 52.4*, MITF primary 24.9 and GPR151 activ 0.6.
Screening Nc1ncnc(N2CCc3ccccc32)c1[N+](=O)[O-] returned FBW7 act -0.1, TEAD-YAP block 36.2*, MITF primary -2.8 and GPR151 activ 1.9.
CCN(CC)c1ccc2c(c1)OC(N)=C(C#N)C2c1cccs1 (stereo not drawn) was read as FBW7 act -0.1, TEAD-YAP block 53.4*, MITF primary -3.4 and GPR151 activ -1.1.
`CC(C)Oc1ccc(Br)cc1C(=O)N/N=C/c1ccco1` gave FBW7 act 0.0, TEAD-YAP block 38.5*, MITF primary -1.9 and GPR151 activ 0.6.
For Cn1cc(-c2ccc3cnc(Nc4ccc(-n5cnc(N6CCOCC6)n5)cc4)nc3c2)cn1 the results were FBW7 act -0.1, TEAD-YAP block 96.2*, MITF primary 10.0 and GPR151 activ 1.7.
`CC1CN(Cc2cc(Cl)c3cccnc3c2O)CC(C)O1` (stereo not drawn) gave FBW7 act -0.4, TEAD-YAP block 24.0, MITF primary 56.3* and GPR151 activ -0.9.
`CC(Nc1cccc2ccccc12)C(=O)N/N=C/c1cc([N+](=O)[O-])ccc1O` (stereo not drawn) gave FBW7 act 0.0, TEAD-YAP block 67.4*, MITF primary 24.1 and GPR151 activ 1.5.
`CCCCC(=O)OCCCN1C(=O)c2cccc3c(N4CCCCC4)ccc(c23)C1=O` gave FBW7 act 0.0, TEAD-YAP block -0.4, MITF primary -1.7 and GPR151 activ 0.6.
For O=C(CCC(=O)Nc1cccc(Cl)c1)N/N=C/c1ccccc1F the results were FBW7 act 0.0, TEAD-YAP block 13.0, MITF primary 0.3 and GPR151 activ 2.0.
`COc1ccc(-c2nc(C(N)=O)c3[nH]c(=O)n(-c4cccc(C)c4)c3n2)cc1` gave FBW7 act 0.8, TEAD-YAP block 58.2*, MITF primary 15.1 and GPR151 activ -0.1.
For c1ccc(-c2ccc3cnc(Nc4ccc(-n5cnc(N6CCOCC6)n5)cc4)nc3c2)cc1 the results were FBW7 act -0.1, TEAD-YAP block -3.1, MITF primary 16.1 and GPR151 activ 0.4.
Cc1cc(C)nc(SCC(=O)Nc2nc(C(C)(C)C)cs2)n1 was read as FBW7 act 0.0, TEAD-YAP block 8.7, MITF primary 8.5 and GPR151 activ -1.0.
`COCCNc1ncnc2ccccc12` gave FBW7 act 0.2, TEAD-YAP block 15.9, MITF primary -0.4 and GPR151 activ 0.5.
For Cc1ccc2c(c1)C1OCCC1C(c1cccs1)N2 (stereo not drawn) the results were FBW7 act -0.2, TEAD-YAP block 41.8*, MITF primary 0.4 and GPR151 activ -0.1.
COc1cc(/C=C2\SC(=S)N(CCCC(=O)O)C2=O)ccc1O was read as FBW7 act 0.0, TEAD-YAP block 62.0*, MITF primary 4.7 and GPR151 activ 1.8.
CC1Oc2ccccc2N(CC(=O)N(C(C)C)C(C)C)C1=O (stereo not drawn) was read as FBW7 act -0.2, TEAD-YAP block 50.8*, MITF primary 8.2 and GPR151 activ 0.8.
Screening O=C(NCc1cccc(C(F)(F)F)c1)c1csc(Nc2cnccn2)n1 returned FBW7 act 0.0, TEAD-YAP block -0.6, MITF primary 2.7 and GPR151 activ 0.1.
Screening COc1ccccc1C(=O)Nc1ccc2c(c1)C(=O)Nc1cc(Cl)ccc1O2 returned FBW7 act 0.0, TEAD-YAP block 6.8, MITF primary -0.9 and GPR151 activ 0.2.
Cc1ccoc1C(=O)NCC1Cc2cc(-c3cnccn3)cc(Cl)c2O1 (stereo not drawn) was read as FBW7 act 0.1, TEAD-YAP block 7.0, MITF primary 5.8 and GPR151 activ 2.2.
CCC(/C=C1\Sc2ccccc2N1CC)=C\c1sc2ccccc2[n+]1CC was read as FBW7 act -0.3, TEAD-YAP block 82.1*, MITF primary 43.9 and GPR151 activ 0.3.
Screening O=C(CSc1nnc(-c2ccccc2)n1-n1cccc1)Nc1nccs1 returned FBW7 act -0.2, TEAD-YAP block 37.8*, MITF primary 2.5 and GPR151 activ -0.1.
`COc1cc(C(N)=O)ccc1OCC(C)C` gave FBW7 act -0.1, TEAD-YAP block -0.2, MITF primary -2.3 and GPR151 activ -0.5.
`COc1cc(Br)c(CN2CCCN(C)CC2)cc1OC` gave FBW7 act 0.7, TEAD-YAP block 3.9, MITF primary 11.3 and GPR151 activ 1.4.
Screening CCCCOC(=O)CSC1=C(C#N)C(c2ccccc2)CC(=O)N1 (stereo not drawn) returned FBW7 act 0.0, TEAD-YAP block 44.6*, MITF primary 13.0 and GPR151 activ 1.6.
`Clc1cccc(-c2n[nH]c3c2CNCC3)c1` gave FBW7 act -0.1, TEAD-YAP block 6.5, MITF primary -10.8 and GPR151 activ 0.3.
`COC(=O)c1cnn2c(C)c(Cc3ccc(C)cc3)c(C)nc12` gave FBW7 act -0.1, TEAD-YAP block 43.4*, MITF primary 4.7 and GPR151 activ 0.8.
For Nc1cccc(-c2nc(NCCc3ccc(O)cc3)c3ncn(-c4ccccc4)c3n2)c1 the results were FBW7 act -0.1, TEAD-YAP block 37.7*, MITF primary -0.3 and GPR151 activ -1.0.
For C=CCNC(=O)C(=O)NCC1OCCCN1S(=O)(=O)c1ccc(F)cc1 (stereo not drawn) the results were FBW7 act 0.1, TEAD-YAP block 0.4, MITF primary -10.2 and GPR151 activ -0.4.
Screening COc1ccc(S(=O)(=O)N(CC(=O)N2CCOCC2)Cc2ccccc2)cc1C returned FBW7 act -0.1, TEAD-YAP block 3.5, MITF primary -23.8 and GPR151 activ 0.7.
